KKLEB tox = reduces viability of KKLEB cystic fibrosis airway cells; KKLEB CF airway cells viability, ATPlite luminescence, overnight; hits give low values; cells stimulated with P. aeruginosa culture filtrate; activity change (cytotoxicity), % at 5 µM; actives 0.36% (n = 360,000); AID 602141;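 active = corrected activity change at or below -50% at 5 µM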
HIF-2a inh = inhibitors of HIF-2a; actives 0.72% (n = 360,000); inhibition, % at 18.8 µM; AID 624352; 786-0 RCC cells HIF-2a reporter, luciferase luminescence, overnight;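 active = inhibition of the luminescence signal of 40% or more relative to plate controls, in a single-dose primary screen at 18.75 µM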
Mdm2-MdmX inh = human Mdm2/MdmX binding inhibition; inhibition, % at 8 µM; actives 3% (n = 330,000); SaOS-2 split-luciferase Mdm2/MdmX complementation, luminescence;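 active = inhibition of at least 50% at 8 µM in the primary screen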
ABHD5 PLIN5 PPI = inhibitors of human ABHD5-perilipin-5 interaction. AID 602281. actives 0.78% (n = 360,000). inhibition, % at 4 µM. Split G. princeps luciferase complementation, luminescence, 4 h. Q00G26+Q8WTS1;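 active = inhibition above the mean inhibition across every tested compound plus 3 SD, cut at about 22% in these data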;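 note: 0% = DMSO only wells and the 100% control is not disclosed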
Peg3 promoter = Peg3 promoter activity inhibition; inhibition, % at 20 µM; HeLa PEG-Prom luciferase reporter, luminescence, overnight; AID 588405; actives 1.7% (n = 360,000);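 active = inhibition of at least 50% at 20 µM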
CF NFkB inh = blocks PAF-induced NF-kB reporter in cystic fibrosis cells; KKLEB NF-kB-GFP reporter, GFP fluorescence overnight; inhibition, % at 5 µM; actives 0.86% (n = 360,000); AID 588850;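 active = at least 50% inhibition at 5 µM, scaled per plate between neutral and stimulator controls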;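 note: PAF is a Pseudomonas aeruginosa culture filtrate used as stimulus; plate controls were PAF-stimulated DMSO wells for no effect and unstimulated DMSO wells for full effect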
Mdm2 MdmX conf = confirmation of human Mdm2/MdmX interaction inhibitors; shares compounds with Mdm2-MdmX inh; Mdm2-MdmX binding, luminescent assay; inhibition, % at 8 µM; actives 55% (n = 10,000); in the data active = inhibition above about 40%
Full FLuc ctr = inhibits full-length luciferase, flagging false Mdm2/MdmX hits; shares compounds with Mdm2-MdmX inh; SaOS-2 full-length luciferase counterscreen, luminescence; inhibition, % at 8 µM; actives 77% (n = 6,200);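 active = mean inhibition at 8 µM reaching about 37%, which flags the compound as non-specific, limit read from the data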;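 note: p53-null SaOS-2 cells with luciferase driven by a doxycycline-inducible promoter; compound on cells about two nights before reading with doxycycline added after day one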
* hit, by the source's call; nt = no result given. Most compounds without a hit are left out; they make up all but 4.6% or so of the library.

SMILES	KKLEB tox	HIF-2a inh	Mdm2-MdmX inh	ABHD5 PLIN5 PPI	Peg3 promoter	CF NFkB inh	Mdm2 MdmX conf	others
CCCCCCSc1ccc([C@H]2N[C@@](CC(C)C)(C(=O)OC)[C@H]3C(=O)N(C)C(=O)[C@@H]23)cc1OC	-2.9	-59.1	56.0*	16.5	-3.7	-20.7	0.3
CN(C)CCCN(C(=O)c1ccc(S(=O)(=O)N2CCCCC2)cc1)c1nc2cc3c(cc2s1)OCO3	5.3	3.4	10.3	8.9	-31.2	-22.9	nt
COc1ccc(OCc2cc(=O)[nH]c3ccccc23)cc1	-2.3	-17.1	10.1	2.7	-32.9	7.7	nt
O=C(CCOc1ccccc1)Nc1ccccc1F	-12.8	-106.0	18.5	3.1	-104.4	-0.9	nt
COc1cc(-c2noc(C)c2-c2ccc3[nH]ccc3c2)cc(OC)c1OC	-4.2	-9.0	82.0*	4.2	-24.3	-22.2	77.2*	Full FLuc ctr=53.7*
CCOc1ccc(C(c2c(NC(=O)c3ccccc3)sc(C)c2C)N2CCN(CCO)CC2)cc1 (configuration not stated)	6.0	-55.2	15.4	5.7	0.8	-1.3	nt
Cc1nc(Cl)c(C(=O)NCc2ccccc2)c(C)c1Cl	-4.3	-5.5	17.8	3.5	1.3	-6.4	nt
O=S(Cc1ccc(Br)cc1)Cc1nnc(SCc2ccc(Cl)cc2)n1-c1ccccc1 (configuration not stated)	-4.7	-1.7	50.5*	-2.5	9.6	8.0	39.5	Full FLuc ctr=69.9*
Oc1cccc(C2c3[nH]c4ccccc4c3CCN2Cc2ccc3c(c2)CCO3)c1 (configuration not stated)	-12.5	11.7	57.8*	2.3	27.7	17.4	43.2*	Full FLuc ctr=52.9*
CCc1nc2c(OCc3ccc(Cl)cc3Cl)cccn2c1N(C=O)Cc1ccc(OC)cc1	-15.7	-16.1	nt	-2.0	18.1	15.1	nt
CCOc1ccc(CN(C)C(=O)CCl)cc1	-6.3	9.1	56.0*	2.4	29.2	-3.2	22.1
O=c1[nH]c2cc3c(cc2cc1C(c1nnnn1Cc1ccccc1)N1CCCc2ccccc21)OCO3 (configuration not stated)	nt	nt	100.3*	nt	nt	nt	10.3
O=C(CN1CCN(Cc2ccccc2)CC1)Nc1ccc([N+](=O)[O-])cc1C(=O)Nc1ccccc1F	-28.6	26.6	53.9*	8.7	62.5*	17.8	30.4
O=C(CCl)N(CCc1ccccc1)CCc1ccccc1	-50.5*	-4.5	90.6*	4.6	26.7	66.4*	8.3
CCOc1ccccc1NC(=O)c1cc(C(=O)c2cc(Br)ccc2O)coc1=N	-10.1	-8.2	55.0*	4.9	18.6	26.2	59.9*	Full FLuc ctr=69.4*
CN1CCN(C2Cc3ccc(F)cc3Sc3cc(F)c(Cl)cc32)CC1 (configuration not stated)	-23.9	0.0	64.7*	8.2	107.0*	15.9	40.7*	Full FLuc ctr=56.5*
O=C(N/N=C/c1cccs1)c1cc(-c2ccc(Cl)s2)[nH]n1	-1.7	-45.7	19.7	2.8	-10.5	3.5	nt
Cc1cccc(/C=C/c2onc(C)c2S(=O)(=O)N2CCC(C(=O)N3CCC(C)CC3)CC2)c1	7.6	12.9	52.0*	0.3	9.6	-4.3	10.8
C[C@@H]1CCCCCCCCC(=O)OCCN(C(=O)OC(C)(C)C)[C@H](C)CCCCCCCCC(=O)OCCN(C(=O)OC(C)(C)C)[C@H](C)CCCCCCCCC(=O)OCCN1C(=O)OC(C)(C)C	nt	nt	-5.6	nt	nt	nt	nt
Cc1cc(NC(=O)COC(=O)c2c(Cl)cccc2Cl)no1	9.1	-74.8	88.1*	-14.4	-25.2	-13.8	58.6*	Full FLuc ctr=53.8*
OC1OC[C@@H](O)[C@H](O)[C@H]1O (some centres not stated)	nt	nt	21.1	nt	nt	nt	nt
O=C(CCC1CCCN(C(=O)c2cc(F)ccc2F)C1)N1CCN(c2ccccn2)CC1 (configuration not stated)	-3.3	11.4	nt	-1.5	13.1	1.3	nt
COc1cccc(Nc2nc(N)nc(CCl)n2)c1	-7.8	-71.6	49.9	-32.4	31.1	34.6	nt
O=C(Nc1ccccc1N1CCCCC1)c1ccc(-c2ccc(Cl)cc2)o1	8.7	-11.3	30.2	-1.5	-20.4	0.6	nt
N=c1n(CC(=O)c2cccc([N+](=O)[O-])c2)c2ccccc2n1Cc1ccccc1	-16.0	4.5	92.1*	-3.9	58.1*	14.4	5.1
SMILES	KKLEB tox	HIF-2a inh	Mdm2-MdmX inh	ABHD5 PLIN5 PPI	Peg3 promoter	CF NFkB inh	Mdm2 MdmX conf	others
CCCCn1c(=O)[nH]c(=O)c2c1nc(-c1ccc(-c3ccc(F)cc3)o1)n2C	nt	nt	73.9*	nt	nt	nt	9.9
CCCN(CC(=O)Nc1ccc(F)c(F)c1F)C(=O)c1ccc(N2CCCC2=O)cc1	-1.6	-21.2	8.3	0.6	-2.8	-1.9	nt
Cc1cccc(-n2c(SCC(=O)Nc3ncc(Cl)cc3Cl)nc3ccccc32)c1	-14.8	12.5	nt	-1.3	10.9	-1.9	nt
C[C@H](CO)N1C[C@H](C)[C@@H](CN(C)S(C)(=O)=O)Oc2ccc(NC(=O)C3CC3)cc2C1=O	8.4	9.8	-9.4	0.5	4.9	-8.8	nt
C=CCNC(=S)NC(=O)c1oc2ccccc2c1C	-9.6	-292.3	-33.1	2.2	-231.1	3.7	nt
COc1cc2c(cc1OC)CN(c1nc(CN3CCCCC3)nc3sc4c(c13)CCCC4)CC2	-6.6	9.6	53.2*	4.1	3.2	3.9	44.5*	Full FLuc ctr=62.0*
N#C/C(=C\c1ccc(F)cc1F)S(=O)(=O)c1ccccn1	-9.5	2.4	2.4	0.8	10.0	16.8	nt
CSc1ncc(OCc2ccccc2)c(=O)[nH]1	-12.7	8.3	-10.3	0.7	3.9	10.3	nt
CCOC(=O)C1=C(C)N=c2s/c(=C/c3cccc([N+](=O)[O-])c3O)c(=O)n2C1c1cc(OC)c(OC)c(OC)c1 (configuration not stated)	3.8	14.4	52.1*	-14.2	23.8	0.5	8.6
CCN(CC)CCNC(=O)c1cc2c(s1)-c1ccccc1SC2	-2.8	-43.0	63.6*	8.3	42.1	15.1	48.4*	Full FLuc ctr=78.6*
Cn1c(NCc2ccccc2)nc2c1c(=O)n(Cc1ccccc1)c(=O)n2C	-6.0	32.4	-12.3	-5.3	26.8	8.9	nt
CSCC[C@H](NC(=O)Cc1c(C)c2cc3c(C)c(C)oc3cc2oc1=O)C(=O)N[C@@H](C(=O)O)c1ccccc1	1.9	0.1	nt	-1.2	-6.9	2.6	nt
COc1cc(-c2ccc3oc(-c4cccc(C)c4)c(C#CC4(O)CCCCC4)c3c2)cc(OC)c1OC	6.0	8.3	55.8*	0.8	24.1	19.4	11.3

Screens deposited in PubChem by several laboratories.
